Results published in PubChem BioAssay (Tox21).
Values joined by “and” are separate entries in the source; they are usually repeats but may differ in a detail not shown here. Identical values can stand only once. Results filed as inconclusive are left out. Where a call stands in place of a potency, no number is given. Where a structure was tested more than once in an assay, its records may differ in their call. Active and inactive are the calls of the source. Unless noted, calls follow the shape of the full dose curve.

Assays:
[1] = Nuclear factor erythroid 2-related factor 2/antioxidant responsive element (Nrf2/ARE) small molecule agonists: luciferase reporter gene qHTS assay in human keratinocytes (AID 1919969); also: nearly all actives have a fitted effect of over 35% in size; also: potency is read from the fitted curve at half-maximal effect
[2] = target: Gonadotropin-releasing hormone receptor (Homo sapiens) (UniProt P30968); experiment: Human gonadotropin-releasing hormone receptor (GnRHR) small molecule agonists, calcium flux assay in GnRHR-HEK293 cells (AID 1920063); also: nearly all actives have a fitted effect of over 35% in size; also: potency is read from the fitted curve at half-maximal effect
Gonadotropin-releasing hormone receptor (Homo sapiens), sequence (P30968 whole entry, looked up): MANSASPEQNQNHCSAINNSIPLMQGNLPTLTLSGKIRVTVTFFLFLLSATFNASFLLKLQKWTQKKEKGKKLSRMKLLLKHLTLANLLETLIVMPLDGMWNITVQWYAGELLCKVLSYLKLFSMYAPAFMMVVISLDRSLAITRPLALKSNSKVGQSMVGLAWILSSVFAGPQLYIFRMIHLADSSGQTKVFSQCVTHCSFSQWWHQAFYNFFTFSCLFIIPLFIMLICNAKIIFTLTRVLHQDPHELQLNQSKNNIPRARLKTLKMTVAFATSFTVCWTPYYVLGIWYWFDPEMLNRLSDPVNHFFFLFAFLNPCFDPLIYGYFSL
Procedure, shortened: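 Stable human GnRHR HEK293 line. 18 h plating, then calcium dye for 1 h at 37 C. Agonist-mode compound addition from DMSO stocks; fluorescence monitored 3 min.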

[3] = target: KiSS-1 receptor (Homo sapiens) (UniProt Q969F8); experiment: Human kisspeptin (KISS1R) small molecule agonists, calcium flux assay in KISS1R-HEK293 cells (AID 1920064; active = well fitted activation curve with a large enough effect in the repeat runs)
KiSS-1 receptor (Homo sapiens), sequence (Q969F8 whole entry, looked up): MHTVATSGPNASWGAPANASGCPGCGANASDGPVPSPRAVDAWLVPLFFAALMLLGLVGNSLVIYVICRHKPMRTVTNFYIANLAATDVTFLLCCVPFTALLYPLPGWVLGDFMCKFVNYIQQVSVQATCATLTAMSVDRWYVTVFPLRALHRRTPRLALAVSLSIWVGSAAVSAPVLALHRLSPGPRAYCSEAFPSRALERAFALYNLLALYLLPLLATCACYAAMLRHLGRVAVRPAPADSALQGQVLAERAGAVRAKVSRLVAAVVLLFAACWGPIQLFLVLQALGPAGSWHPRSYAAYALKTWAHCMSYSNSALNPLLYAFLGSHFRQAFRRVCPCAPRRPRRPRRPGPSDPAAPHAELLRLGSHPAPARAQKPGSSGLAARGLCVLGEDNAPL
Procedure, shortened: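 After overnight (18 h) culture at 37 C/5% CO2, human KISS1R-HEK293 cells received calcium dye for 1 h, then test compound; emission at 540 nm (excitation 480 nm) was tracked for 3 min.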

[4] = G protein-coupled receptor (GPCR) small molecule agonists, calcium flux assay: HEK293 wild type cell line counter screen (AID 1920065)
Procedure, shortened: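 Following 18 h incubation at 37 C/5% CO2, plates got calcium dye for 1 h; compounds, ATP or DMSO were then pinned in and fluorescence followed kinetically (480/540 nm).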

[5] = p53 small molecule agonists, cell-based qHTS assay with rat liver microsomes: qHTS cell viability counter screen (AID 1963580); also: nearly all actives have a fitted effect of over 45% in size
Procedure, shortened: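 After the beta-lactamase ratio was read, CellTiter-Glo was added to the same wells and luminescence measured at 30 min; cells had been treated 16 h at 37 C with compounds, rat liver microsomes and NADPH (0.5 mg/mL final each).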

[6] = p53 small molecule agonists, cell-based qHTS assay: qHTS cell viability counter screen (AID 1963581); also: nearly all actives have a fitted effect of over 45% in size
Procedure, shortened: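 qHTS counter screen: 16 h compound exposure at 37 C of p53RE-bla HCT-116 cells (4,000 per well, seeded 5 h prior), cell viability by ATP luminescence.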

[7] = target: 5-hydroxytryptamine receptor 2A (Homo sapiens) (UniProt P28223); experiment: 5-hydroxytryptamine receptor 2A (HTR2A) small molecule antagonists, cell-based qHTS assay (AID 1963586); also: nearly all actives have a fitted effect of over 45% in size; also: potency is read from the fitted curve at half-maximal effect
5-hydroxytryptamine receptor 2A (Homo sapiens), sequence (P28223 whole entry, looked up): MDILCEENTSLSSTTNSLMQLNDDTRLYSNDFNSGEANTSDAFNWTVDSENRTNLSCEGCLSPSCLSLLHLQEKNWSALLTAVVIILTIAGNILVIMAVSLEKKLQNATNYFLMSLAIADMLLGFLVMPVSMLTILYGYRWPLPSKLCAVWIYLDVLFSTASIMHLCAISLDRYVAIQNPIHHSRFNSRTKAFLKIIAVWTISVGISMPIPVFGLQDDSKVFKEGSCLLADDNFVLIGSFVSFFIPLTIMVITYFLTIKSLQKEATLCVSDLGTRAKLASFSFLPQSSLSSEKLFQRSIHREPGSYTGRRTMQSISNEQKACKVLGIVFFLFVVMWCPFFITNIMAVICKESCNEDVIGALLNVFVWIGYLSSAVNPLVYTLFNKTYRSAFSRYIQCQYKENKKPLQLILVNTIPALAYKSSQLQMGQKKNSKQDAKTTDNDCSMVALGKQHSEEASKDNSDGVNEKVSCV
Procedure, shortened: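 CHO cells stably expressing human HTR2A were plated for 18 h at 37 C, then loaded with calcium dye for 1 h. Compounds were preincubated 5 min at room temperature before DOI (4 nM solution) was added. Kinetic fluorescence was read for 3 min.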

[8] = target: 5-hydroxytryptamine receptor 2A (Homo sapiens) (UniProt P28223); experiment: 5-hydroxytryptamine receptor 2A (HTR2A) small molecule agonists, cell-based qHTS assay (AID 1963587); also: nearly all actives have a fitted effect of over 30% in size; also: potency is read from the fitted curve at half-maximal effect
Procedure, shortened: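 CHO cells stably expressing human HTR2A, plated 18 h, loaded with calcium dye 1 h at 37 C. Agonist mode: compounds added and intracellular calcium fluorescence recorded kinetically for 2 min at 1 sec intervals.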

[9] = target: Muscarinic acetylcholine receptor M1 (Homo sapiens) (UniProt P11229); experiment: Cholinergic receptor muscarinic 1 (CHRM1) small molecule agonists, cell-based qHTS assay (AID 1963589); also: nearly all actives have a fitted effect of over 35% in size
Muscarinic acetylcholine receptor M1 (Homo sapiens), sequence (P11229 whole entry, looked up): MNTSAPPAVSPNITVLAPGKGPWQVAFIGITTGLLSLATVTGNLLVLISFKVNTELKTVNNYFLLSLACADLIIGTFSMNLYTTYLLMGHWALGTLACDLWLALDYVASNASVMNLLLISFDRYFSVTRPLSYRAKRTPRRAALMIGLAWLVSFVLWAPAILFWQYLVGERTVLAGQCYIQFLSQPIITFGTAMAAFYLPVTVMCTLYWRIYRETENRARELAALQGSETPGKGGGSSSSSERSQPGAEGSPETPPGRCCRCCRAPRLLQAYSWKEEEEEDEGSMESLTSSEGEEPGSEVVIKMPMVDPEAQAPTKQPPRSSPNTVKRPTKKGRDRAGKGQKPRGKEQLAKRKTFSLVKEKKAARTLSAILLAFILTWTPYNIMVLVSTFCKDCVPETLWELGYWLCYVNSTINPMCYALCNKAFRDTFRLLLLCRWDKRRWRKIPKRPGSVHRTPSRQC
Procedure, shortened: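 Kinetic fluorescence (1 s intervals) of calcium-sensitive dye in human M1 CHO cells after compound addition; cells pre-incubated 18 h at 37 C/5% CO2 and dye-loaded 1 h.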

[10] = cAMP Responsive Elements (CRE) small molecule agonists, cell-based qHTS assay (AID 1963590)
Procedure, shortened: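 Test agents in DMSO were incubated 3 h at 37 C/5% CO2 with CRE-bla HEK 293T cells seeded 18 h earlier; LiveBLAzer B/G FRET substrate was added and read after 2 h at room temperature.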

[11] = cAMP Responsive Elements (CRE) small molecule antagonists, cell-based qHTS assay (AID 1963591; active = well fitted inhibition curve with a large enough effect in the signal ratio in the repeat runs, not every such curve was filed as active; the % refers to the signal ratio; also: potency is read from the fitted curve at half-maximal effect)
Procedure, shortened: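 Reporter line CRE-bla HEK 293T in dialyzed-FBS DMEM; cells preincubated 18 h, treated 3 h with compound plus NKH477 (0.25 uM final); LiveBLAzer FRET, 2 h RT.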

[12] = target: Beta-2 adrenergic receptor (Homo sapiens) (UniProt P07550); experiment: Adrenergic beta2 receptor (ADRB2) small molecule antagonists, cell-based qHTS assay (AID 1963592); also: series mostly up to about 92 µM; nearly all actives have a fitted effect of over 50% in size
Beta-2 adrenergic receptor (Homo sapiens), sequence (P07550 whole entry, looked up): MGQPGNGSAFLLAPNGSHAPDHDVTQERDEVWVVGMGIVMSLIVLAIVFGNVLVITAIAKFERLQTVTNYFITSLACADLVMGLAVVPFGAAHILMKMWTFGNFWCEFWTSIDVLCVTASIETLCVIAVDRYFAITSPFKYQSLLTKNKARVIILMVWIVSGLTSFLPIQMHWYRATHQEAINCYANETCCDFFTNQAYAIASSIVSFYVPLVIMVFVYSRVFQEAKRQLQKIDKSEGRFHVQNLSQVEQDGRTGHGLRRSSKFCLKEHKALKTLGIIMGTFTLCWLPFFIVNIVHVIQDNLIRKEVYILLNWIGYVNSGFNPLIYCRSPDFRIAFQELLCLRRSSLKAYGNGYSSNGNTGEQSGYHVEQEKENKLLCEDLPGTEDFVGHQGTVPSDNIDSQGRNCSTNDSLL
Procedure, shortened: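 Assay format: CHO-ADRB2 cells, 18-20hr seeding at 37C/5% CO2, then compound plus 1nM isoproterenol agonist mix for 0.5hr RT. Homogeneous time-resolved fluorescence cAMP detection after 1hr, expressed as 665/615 nm ratio.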

[13] = target: D(2) dopamine receptor (Homo sapiens) (UniProt P14416); experiment: Dopamine D2 receptor (DRD2) small molecule agonists, cell-based qHTS assay (AID 1963594); also: nearly all actives have a fitted effect of over 35% in size
D(2) dopamine receptor (Homo sapiens), sequence (P14416 whole entry, looked up): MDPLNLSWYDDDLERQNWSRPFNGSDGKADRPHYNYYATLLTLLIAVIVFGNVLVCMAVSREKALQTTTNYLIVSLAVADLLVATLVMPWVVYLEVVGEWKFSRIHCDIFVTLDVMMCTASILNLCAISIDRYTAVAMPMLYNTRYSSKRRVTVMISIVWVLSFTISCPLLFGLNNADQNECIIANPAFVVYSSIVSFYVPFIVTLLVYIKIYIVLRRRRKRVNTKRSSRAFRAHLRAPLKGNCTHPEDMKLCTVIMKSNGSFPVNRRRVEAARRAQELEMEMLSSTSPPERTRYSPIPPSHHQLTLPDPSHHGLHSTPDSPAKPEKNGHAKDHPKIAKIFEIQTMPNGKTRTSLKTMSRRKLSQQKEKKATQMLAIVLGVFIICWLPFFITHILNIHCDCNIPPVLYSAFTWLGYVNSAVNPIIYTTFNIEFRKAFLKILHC
Procedure, shortened: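 HEK293 cells stably expressing human DRD2, pre-treated with PDE inhibitor Ro20-1724 (0.1 mM final) and compound 10 min at room temperature, then stimulated with NKH477 (200nM […]) for 30 min. cAMP read by HTRF (665/620 nm).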

[14] = target: D(2) dopamine receptor (Homo sapiens) (UniProt P14416); experiment: Dopamine D2 receptor (DRD2) small molecule antagonists, cell-based qHTS assay (AID 1963595; active = well fitted inhibition curve with a large enough effect in the signal ratio in the repeat runs, with a control signal flat; the % refers to the signal ratio; also: potency is read from the fitted curve at half-maximal effect)
Procedure, shortened: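 HTRF cAMP read-out at 665 and 620 nm emission (340 nm excitation). Antagonist mode: compounds were tested against 12 nM quinpirole in DRD2-HEK293 cells, with 200 nM NKH477 raising cAMP and 0.1 mM Ro20-1724 blocking its breakdown.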

[15] = target: Beta-2 adrenergic receptor (Homo sapiens) (UniProt P07550); experiment: Adrenergic beta2 receptor (ADRB2) small molecule agonists, cell-based qHTS assay (AID 1963593);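 also: CHO cells stably overexpressing human ADRB2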
Procedure, shortened: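 CHO cells stably over-expressing ADRB2 were plated overnight at 37C, then dosed with compounds plus a stimulation mix containing 100uM IBMX and 25uM Ro-20-1724 for 0.5hr at room temperature. cAMP was measured by HTRF competition, 1hr.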

[16] = p53 small molecule agonists, cell-based qHTS assay with human liver microsomes: qHTS cell viability counter screen (AID 1963579); also: nearly all actives have a fitted effect of over 45% in size; also: potency is read from the fitted curve at half-maximal effect
Procedure, shortened: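 Cells carrying the p53 response-element beta-lactamase reporter are treated for 16 h at 37 C with test compounds in the presence of human liver microsomes and NADPH (both 0.5 mg/mL final); ATP-based CellTiter-Glo luminescence then reports viability.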

[17] = p53 small molecule agonists, cell-based qHTS assay with rat liver microsomes (AID 1963578)
Procedure, shortened: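 Read-out is beta-lactamase reporter fluorescence (LiveBLAzer, 2 h, room temperature, dark) in p53RE-bla cells treated 16 h at 37 C with compound, rat liver microsomes and NADPH, both 0.5 mg/mL final.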

[18] = target: Muscarinic acetylcholine receptor M1 (Homo sapiens) (UniProt P11229); experiment: Cholinergic receptor muscarinic 1 (CHRM1) small molecule antagonists, cell-based qHTS assay (AID 1963588); also: nearly all actives have a fitted effect of over 40% in size
Procedure, shortened: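 Compounds were tested at 15 concentrations in three independent runs. Dye-loaded CHRM1-CHO cells were exposed 5 min at room temperature before stimulation by acetylcholine added at 50nM. Intracellular calcium was read kinetically on FDSS for 3 min.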

[19] = p53 small molecule agonists, cell-based qHTS assay with human liver microsomes (AID 1963577)
Procedure, shortened: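 Compounds act here after metabolic activation: human liver microsomes and NADPH, both at 0.5 mg/mL final, were co-added to p53RE-bla cells. Incubation ran 16 h at 37 C, followed by LiveBLAzer detection.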

[20] = p53 small molecule agonists, cell-based qHTS assay (AID 1963582; active = well fitted activation curve with a large enough effect in the signal ratio in the repeat runs, not every such curve was filed as active; the % refers to the signal ratio)
Procedure, shortened: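 Measured: fluorescence from cleaved LiveBLAzer substrate. System: p53RE-bla cells, 16 h compound treatment at 37 C, 2 h substrate step at room temperature.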

Row | Compound | Potency [1] | Potency [2] | Potency [3] | Potency [4] | Potency [5] | Potency [6] | Potency [7] | Potency [8] | Potency [9] | Potency [10] | Potency [11] | Potency [12] | Potency [13] | Potency [14] | Potency [15] | Potency [16] | Potency [17] | Potency [18] | Potency [19] | Potency [20]
1 | O=C(Nc1ccccc1)c1ccccc1I | inactive | inactive | inactive | inactive | inactive | inactive | inactive | inactive | inactive | inactive | inactive | inactive | inactive | inactive | – | – | – | – | – | –
2 | CCCCCCCc1ccc(O)cc1 | 24.3 µM (active) | inactive | inactive | inactive | inactive | inactive | inactive | inactive | – | inactive | 68.6 µM (active) | inactive | inactive | – | inactive | – | – | – | – | –
3 | CN1CCc2cc3c(cc2C1O)OCO3 (centres undefined) | 54.8 µM (active) | inactive | inactive | inactive | inactive | inactive | inactive | inactive | inactive | – | – | – | inactive | inactive | – | inactive | – | – | – | –
4 | Oc1c(Cl)c(Cl)cc(Cl)c1Cl | inactive | inactive | inactive | – | inactive | inactive | inactive | inactive | inactive | – | – | inactive | – | inactive | inactive | – | inactive | inactive | – | –
5 | C=CCOC(=O)C(C)(C)OC(=O)c1cc(-n2c(=O)cc(C(F)(F)F)n(C)c2=O)ccc1Cl | inactive | inactive | inactive | inactive | inactive | inactive | inactive | inactive | inactive | inactive | – | inactive | inactive | inactive | inactive | inactive | – | inactive | – | –
6 | CC(C)=CC1C(C(=O)OCc2coc(Cc3ccccc3)c2)C1(C)C (centres undefined) | 61.2 µM (active) and 61.1 µM (active) | inactive | inactive | – | inactive | inactive | inactive | inactive | inactive | inactive | inactive | inactive | inactive | inactive | – | inactive | – | inactive | – | –
7 | CN(N=O)c1ccc([N+](=O)[O-])cc1 | inactive | inactive | inactive | inactive | inactive | inactive | inactive | inactive | inactive | – | inactive | inactive | inactive | inactive | – | inactive | – | inactive | – | –
8 | CC(C)(c1ccccc1)c1ccc(O)cc1 | inactive | inactive | – | inactive | inactive | inactive | 33.2 µM (active) and inactive | 54.5 µM (active) and inactive | inactive | – | – | inactive | inactive | 61.1 µM (active) | inactive | 45.4 µM (active) and inactive | inactive | inactive | inactive | inactive
9 | CCCCc1ccccc1 | inactive | inactive | inactive | – | inactive | inactive | inactive | inactive | inactive | inactive | inactive | – | inactive | inactive | inactive | – | – | inactive | – | –
10 | CC(C)c1c(CN(C)C(C)Cc2ccccc2)n(C)n(-c2ccccc2)c1=O (centres undefined) | inactive | inactive | inactive | inactive | inactive | inactive | – | inactive | inactive | – | – | inactive | inactive | inactive | inactive | – | – | inactive | – | inactive
11 | CC(C)(O)c1cnn2c(-c3ccc(F)c(-c4c(F)cccc4C#N)c3)cnc2n1 | inactive | 38.9 µM (active) | inactive | inactive | inactive | inactive | inactive | 54.9 µM (active) | – | – | – | inactive | – | inactive | inactive | inactive | – | inactive | – | –
12 | CCC(C)(C)C(=O)OC1=C(c2ccc(Cl)cc2Cl)C(=O)OC12CCCCC2 | 9.69 µM (active) | inactive | inactive | inactive | inactive | – | inactive | inactive | inactive | – | – | inactive | – | inactive | inactive | inactive | – | inactive | – | inactive
13 | CCOP(=O)(OCC)Oc1nc(Cl)c(Cl)cc1Cl | inactive | inactive | inactive | inactive | inactive | inactive | inactive | inactive | inactive | – | – | – | inactive | inactive | – | – | – | inactive | – | –
14 | O=[N+]([O-])c1cc(Cl)c(Cl)cc1Cl | inactive | inactive | inactive | – | inactive | inactive | inactive | inactive | – | inactive | – | inactive | – | inactive | – | inactive | – | inactive | – | –
15 | Cc1cccc(C)c1NC1=NCCCS1 | inactive | inactive | inactive | – | – | inactive | inactive | inactive | inactive | inactive | inactive | inactive | inactive | inactive | – | inactive | – | – | – | –
16 | CCC1(C2=NCCN2)Cc2ccccc2O1 (centres undefined) | inactive | inactive | inactive | inactive | – | – | inactive | inactive | inactive | inactive | inactive | inactive | – | – | inactive | inactive | – | inactive | – | –
17 | C1CCC(C2CCCCC2)CC1 | inactive | inactive | inactive | inactive | – | inactive | inactive | inactive | inactive | – | – | inactive | inactive | inactive | inactive | inactive | – | inactive | – | –
